Targets with a hit are over-represented here; the source holds about 7,900 in all. About 0.6% of all pairs of compound and target were hits.
What was measured:
Experiment in all cases: log2 fold change, soluble protein after heating vs DMSO (PISA); higher = thermal stabilisation; K562 cells, 10 uM, 30 min; active = over 0.2 and 3.5 SD of the protein, either way, in both replicates (recomputed)
[1] = compound: CS(=O)(=O)c1ccc(-c2cnc(N)c(C(=O)Nc3ccccc3)n2)cc1
How it was run: (§1)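 K562 cells (2×10^6 cells/mL) were treated with 10 μM compound for 30 min, and aliquots were heated for 3 min over 48°C-58°C. Pooled aliquots were extracted in PBS with 0.5% NP-40 at 4°C, and the supernatant after 21,000xg for 90 min was measured by TMTpro 16plex LC-MS/MS with channel sums equalised. Reported thermal stability, relative to control samples and from duplicates, is a log2 fold change.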

crizotinib = compound: C[C@@H](Oc1cc(-c2cnn(C3CCNCC3)c2)cnc1N)c1c(Cl)ccc(F)c1Cl [crizotinib]
How it was run: as §1

[2] = compound: C[C@@H]1COCCN1C2=NC(=NC(=C2)C3(CC3)S(=O)(=O)C)C4=C5C=CNC5=CC=C4
How it was run: as §1

[3] = compound: C[C@H](C1=CC=C(C=C1)C(=O)NC2=C3C=CNC3=NC=C2)N
How it was run: as §1

duvelisib = compound: C[C@H](Nc1ncnc2nc[nH]c12)c1cc2cccc(Cl)c2c(=O)n1-c1ccccc1 [duvelisib]
How it was run: as §1

gandotinib = compound: Cc1cc(Nc2cc(CN3CCOCC3)c3nc(C)c(Cc4ccc(Cl)cc4F)n3n2)n[nH]1 [gandotinib]
How it was run: as §1

tozasertib = compound: Cc1cc(Nc2cc(N3CCN(C)CC3)nc(Sc3ccc(NC(=O)C4CC4)cc3)n2)n[nH]1 [tozasertib]
How it was run: as §1

[4] = compound: Cc1cc(SCc2sc(-c3ccc(C(F)(F)F)cc3)nc2C)ccc1OCC(=O)O
How it was run: as §1

doramapimod = compound: Cc1ccc(-n2nc(C(C)(C)C)cc2NC(=O)Nc2ccc(OCCN3CCOCC3)c3ccccc23)cc1 [doramapimod]
How it was run: as §1

ispinesib = compound: Cc1ccc(C(=O)N(CCCN)[C@@H](c2nc3cc(Cl)ccc3c(=O)n2Cc2ccccc2)C(C)C)cc1 [ispinesib]
How it was run: as §1

bafetinib = compound: Cc1ccc(NC(=O)c2ccc(CN3CC[C@H](N(C)C)C3)c(C(F)(F)F)c2)cc1Nc1nccc(-c2cncnc2)n1 [bafetinib]
How it was run: as §1

[5] = compound: Cc1cccc(CC(=O)N2CCc3c2ccc(-c2cn(C)c4ncnc(N)c24)c3F)n1
How it was run: as §1

nilotinib = compound: Cc1cn(-c2cc(NC(=O)c3ccc(C)c(Nc4nccc(-c5cccnc5)n4)c3)cc(C(F)(F)F)c2)cn1 [nilotinib]
How it was run: as §1

[6] = compound: Cc1nc(Nc2n[nH]c3c2CN(C(=O)N[C@H](CN(C)C)c2ccccc2)C3(C)C)c2sccc2n1
How it was run: as §1

dasatinib = compound: Cc1nc(Nc2ncc(C(=O)Nc3c(C)cccc3Cl)s2)cc(N2CCN(CCO)CC2)n1 [dasatinib]
How it was run: as §1

[7] = compound: Cc1ncc(-c2ccnc(Nc3ccc(S(C)(=O)=O)cc3)n2)n1C(C)C
How it was run: as §1

[8] = compound: Cn1cc(-c2ccc3c(c2)CCN3C(=O)Cc2cccc(C(F)(F)F)c2)c2c(N)ncnc21
How it was run: as §1

[9] = compound: Cn1cc(-c2ccc3nnc(C(F)(F)c4ccc5ncccc5c4)n3n2)cn1
How it was run: as §1

tipifarnib = compound: Cn1cncc1[C@@](N)(c1ccc(Cl)cc1)c1ccc2c(c1)c(-c1cccc(Cl)c1)cc(=O)n2C [tipifarnib]
How it was run: as §1

mubritinib = compound: FC(F)(F)c1ccc(/C=C/c2nc(COc3ccc(CCCCn4ccnn4)cc3)co2)cc1 [mubritinib]
How it was run: as §1

Measured: log2 fold change

HEXB (UniProt P07686)
UniProt P07686, sequence (P07686 whole entry, looked up): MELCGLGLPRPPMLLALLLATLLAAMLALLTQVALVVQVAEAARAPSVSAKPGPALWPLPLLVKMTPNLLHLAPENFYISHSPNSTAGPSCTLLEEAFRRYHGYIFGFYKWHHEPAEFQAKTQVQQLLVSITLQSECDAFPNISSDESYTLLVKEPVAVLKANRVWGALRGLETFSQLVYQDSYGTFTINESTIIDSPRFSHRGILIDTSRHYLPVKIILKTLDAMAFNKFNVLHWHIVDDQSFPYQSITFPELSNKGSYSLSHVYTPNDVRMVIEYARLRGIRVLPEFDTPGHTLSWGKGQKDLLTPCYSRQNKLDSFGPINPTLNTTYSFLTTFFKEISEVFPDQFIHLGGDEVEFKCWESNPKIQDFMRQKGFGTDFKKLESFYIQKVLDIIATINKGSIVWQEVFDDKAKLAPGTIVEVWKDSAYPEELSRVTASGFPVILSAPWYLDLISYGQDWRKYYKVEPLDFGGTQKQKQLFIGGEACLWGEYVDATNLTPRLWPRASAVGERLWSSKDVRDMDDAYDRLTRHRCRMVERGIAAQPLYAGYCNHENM
inactive: [1] -0.009 | [2] 0.058 | [3] -0.021 | duvelisib 0.008 | gandotinib -0.013 | tozasertib 0.012 | [4] -0.031 | doramapimod -0.007 | ispinesib -0.128 | [5] -0.04 | nilotinib 0.002 | [6] 0.032 | dasatinib 0.039 | [7] -0.024 | [8] 0.021 | [9] 0.01 | tipifarnib 0.026 | mubritinib 0.008
active: crizotinib -0.377 | bafetinib -0.468

FAM91A1 (UniProt Q658Y4)
UniProt Q658Y4, sequence (Q658Y4 whole entry, looked up): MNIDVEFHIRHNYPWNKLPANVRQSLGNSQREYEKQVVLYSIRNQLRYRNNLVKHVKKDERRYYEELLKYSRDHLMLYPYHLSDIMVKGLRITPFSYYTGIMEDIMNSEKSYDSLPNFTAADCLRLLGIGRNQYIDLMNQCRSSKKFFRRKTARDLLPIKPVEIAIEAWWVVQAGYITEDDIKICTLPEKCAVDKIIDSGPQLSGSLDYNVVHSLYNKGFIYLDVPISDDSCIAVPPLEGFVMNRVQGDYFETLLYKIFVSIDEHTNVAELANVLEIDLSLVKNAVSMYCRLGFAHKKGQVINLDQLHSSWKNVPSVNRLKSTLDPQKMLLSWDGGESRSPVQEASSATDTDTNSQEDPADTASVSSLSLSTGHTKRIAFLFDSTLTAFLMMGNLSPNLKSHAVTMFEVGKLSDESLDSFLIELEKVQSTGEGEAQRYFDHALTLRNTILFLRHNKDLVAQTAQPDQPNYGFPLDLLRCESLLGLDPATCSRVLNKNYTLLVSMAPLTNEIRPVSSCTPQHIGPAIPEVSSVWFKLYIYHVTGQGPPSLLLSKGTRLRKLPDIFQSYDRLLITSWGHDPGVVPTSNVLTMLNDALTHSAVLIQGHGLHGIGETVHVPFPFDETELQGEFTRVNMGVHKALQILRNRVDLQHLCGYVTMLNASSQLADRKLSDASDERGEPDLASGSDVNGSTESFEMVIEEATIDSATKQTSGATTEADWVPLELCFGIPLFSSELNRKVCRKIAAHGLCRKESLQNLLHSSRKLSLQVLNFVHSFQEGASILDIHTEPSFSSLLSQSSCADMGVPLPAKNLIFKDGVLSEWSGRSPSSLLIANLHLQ
inactive: [1] -0.11 | crizotinib -0.006 | [2] 0.192 | [3] -0.034 | duvelisib -0.008 | gandotinib -0.08 | tozasertib 0.022 | [4] -0.001 | doramapimod -0.012 | ispinesib 0.014 | bafetinib -0.01 | [5] 0.07 | nilotinib -0.007 | [6] 0.073 | dasatinib -0.048 | [7] 0.01 | [8] 0.021 | [9] -0.015 | tipifarnib -0.004 | mubritinib 0.052

IFT80 isoform 3 (UniProt Q9P2H3)
UniProt Q9P2H3, sequence (Q9P2H3 whole entry, looked up): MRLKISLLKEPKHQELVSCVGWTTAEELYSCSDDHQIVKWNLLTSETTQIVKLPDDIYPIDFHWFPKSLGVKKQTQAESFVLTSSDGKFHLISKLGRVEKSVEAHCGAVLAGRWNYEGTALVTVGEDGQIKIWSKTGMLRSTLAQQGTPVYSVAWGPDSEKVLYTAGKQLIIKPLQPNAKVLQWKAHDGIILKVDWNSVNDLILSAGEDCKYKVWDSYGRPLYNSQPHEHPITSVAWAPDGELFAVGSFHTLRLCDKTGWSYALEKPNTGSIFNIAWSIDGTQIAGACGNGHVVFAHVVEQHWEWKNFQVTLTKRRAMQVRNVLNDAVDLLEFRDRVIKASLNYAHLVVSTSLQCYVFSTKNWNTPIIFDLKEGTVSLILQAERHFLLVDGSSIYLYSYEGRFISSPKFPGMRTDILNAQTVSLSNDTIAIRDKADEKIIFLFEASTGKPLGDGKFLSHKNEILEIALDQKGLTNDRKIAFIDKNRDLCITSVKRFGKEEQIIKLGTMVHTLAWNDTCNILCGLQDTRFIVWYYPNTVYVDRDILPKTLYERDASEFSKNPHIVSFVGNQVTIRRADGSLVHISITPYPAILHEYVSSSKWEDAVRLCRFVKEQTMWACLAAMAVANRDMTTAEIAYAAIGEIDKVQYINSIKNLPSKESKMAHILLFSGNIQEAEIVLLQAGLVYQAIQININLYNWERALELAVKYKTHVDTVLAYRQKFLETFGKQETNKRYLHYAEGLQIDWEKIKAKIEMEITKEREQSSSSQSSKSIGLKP
inactive: [1] -0.019 | crizotinib -0.01 | [2] 0.069 | [3] -0.031 | duvelisib 0.057 | gandotinib 0.053 | tozasertib -0.071 | [4] 0.05 | doramapimod 0.069 | ispinesib -0.051 | bafetinib -0.127 | [5] 0.077 | nilotinib -0.059 | [6] -0.02 | dasatinib -0.148 | [7] 0.114 | [8] 0.036 | [9] 0.039 | tipifarnib -0.07 | mubritinib 0.17

GTF2H3 (UniProt Q13889)
UniProt Q13889, sequence (Q13889 whole entry, looked up): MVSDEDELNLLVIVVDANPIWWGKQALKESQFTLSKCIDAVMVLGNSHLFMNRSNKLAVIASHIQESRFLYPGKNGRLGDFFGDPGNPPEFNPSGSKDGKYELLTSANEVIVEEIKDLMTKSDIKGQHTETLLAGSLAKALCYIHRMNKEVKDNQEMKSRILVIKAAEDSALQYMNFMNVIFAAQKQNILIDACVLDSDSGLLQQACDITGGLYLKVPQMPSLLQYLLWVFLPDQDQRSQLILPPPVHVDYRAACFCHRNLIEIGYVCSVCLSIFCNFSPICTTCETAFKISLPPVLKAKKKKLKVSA
inactive: [1] 0.061 | crizotinib 0.049 | [2] -0.012 | [3] -0.003 | duvelisib -0.047 | gandotinib -0.012 | tozasertib -0.031 | [4] -0.2 | doramapimod 0.021 | ispinesib 0.023 | bafetinib -0.009 | [5] 0.058 | nilotinib 0.041 | [6] 0 | dasatinib 0.024 | [7] -0.064 | [8] -0.113 | [9] -0.02 | tipifarnib -0.025 | mubritinib 0.023

H2AFX (UniProt P16104)
inactive: [1] -0.09 | crizotinib -0.096 | [2] -0.39 | [3] 0.479 | duvelisib -0.128 | gandotinib 0.087 | tozasertib 0.073 | [4] -0.078 | doramapimod 0.348 | ispinesib -0.222 | bafetinib 0.103 | [5] -0.198 | nilotinib -0.041 | [6] -0.025 | dasatinib 0.283 | [7] -0.012 | [8] -0.439 | [9] -0.146 | tipifarnib 0.074 | mubritinib -0.111

HEATR3 (UniProt Q7Z4Q2)
UniProt Q7Z4Q2, sequence (Q7Z4Q2 whole entry, looked up): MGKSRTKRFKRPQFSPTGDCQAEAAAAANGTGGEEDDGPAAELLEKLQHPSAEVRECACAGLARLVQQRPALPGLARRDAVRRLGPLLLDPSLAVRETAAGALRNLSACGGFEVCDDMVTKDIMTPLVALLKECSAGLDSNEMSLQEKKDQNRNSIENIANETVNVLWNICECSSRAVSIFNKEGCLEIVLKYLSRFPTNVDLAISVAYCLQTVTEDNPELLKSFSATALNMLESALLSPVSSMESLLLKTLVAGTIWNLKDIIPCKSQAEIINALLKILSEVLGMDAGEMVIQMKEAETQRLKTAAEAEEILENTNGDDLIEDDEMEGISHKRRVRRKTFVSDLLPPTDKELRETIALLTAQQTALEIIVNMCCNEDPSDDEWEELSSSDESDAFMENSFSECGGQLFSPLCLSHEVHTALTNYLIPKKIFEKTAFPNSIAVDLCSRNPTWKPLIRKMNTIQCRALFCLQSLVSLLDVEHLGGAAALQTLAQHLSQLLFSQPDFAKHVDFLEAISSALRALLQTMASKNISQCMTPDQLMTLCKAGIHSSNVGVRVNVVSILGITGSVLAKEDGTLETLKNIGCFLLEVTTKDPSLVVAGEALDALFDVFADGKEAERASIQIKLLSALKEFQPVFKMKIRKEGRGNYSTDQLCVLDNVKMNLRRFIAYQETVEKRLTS
active: [5] 0.389
inactive: [1] -0.001 | crizotinib -0.171 | [2] 0.094 | [3] 0.123 | duvelisib 0.078 | gandotinib -0.377 | tozasertib 0.065 | [4] 0.146 | doramapimod 0.011 | ispinesib -0.006 | bafetinib 0.058 | nilotinib -0.045 | [6] -0.088 | dasatinib -0.073 | [7] -0.073 | [8] -0.008 | [9] 0.138 | tipifarnib -0.011 | mubritinib -0.079

GALNT4 (UniProt Q8N4A0)
UniProt Q8N4A0, sequence (Q8N4A0 whole entry, looked up): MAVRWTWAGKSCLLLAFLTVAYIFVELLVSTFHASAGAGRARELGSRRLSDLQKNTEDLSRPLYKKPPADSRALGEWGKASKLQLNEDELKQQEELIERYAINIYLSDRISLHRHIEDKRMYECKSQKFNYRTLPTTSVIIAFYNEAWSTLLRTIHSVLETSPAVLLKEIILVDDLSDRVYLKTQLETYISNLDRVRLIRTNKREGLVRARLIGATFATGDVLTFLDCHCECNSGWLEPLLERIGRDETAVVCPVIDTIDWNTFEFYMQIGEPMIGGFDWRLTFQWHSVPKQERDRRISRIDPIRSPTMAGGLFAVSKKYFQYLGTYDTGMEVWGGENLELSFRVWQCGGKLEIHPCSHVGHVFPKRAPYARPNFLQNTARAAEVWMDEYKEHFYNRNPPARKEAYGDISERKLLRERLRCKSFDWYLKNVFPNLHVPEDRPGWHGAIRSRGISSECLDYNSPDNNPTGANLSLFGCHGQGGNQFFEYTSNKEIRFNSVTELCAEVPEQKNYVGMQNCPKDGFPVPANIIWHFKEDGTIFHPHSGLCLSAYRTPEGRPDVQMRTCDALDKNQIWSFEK
inactive: [1] 0.047 | crizotinib -0.068 | [2] 0.156 | [3] 0.017 | duvelisib 0.09 | gandotinib -0.153 | tozasertib -0.028 | [4] 0.036 | doramapimod 0.013 | ispinesib 0.04 | bafetinib -0.042 | [5] -0.042 | nilotinib -0.049 | [6] 0.006 | dasatinib -0.021 | [7] 0.042 | [8] 0.079 | [9] -0.005 | tipifarnib 0.038 | mubritinib 0.035

H1FX (UniProt Q92522)
UniProt Q92522, sequence (Q92522 whole entry, looked up): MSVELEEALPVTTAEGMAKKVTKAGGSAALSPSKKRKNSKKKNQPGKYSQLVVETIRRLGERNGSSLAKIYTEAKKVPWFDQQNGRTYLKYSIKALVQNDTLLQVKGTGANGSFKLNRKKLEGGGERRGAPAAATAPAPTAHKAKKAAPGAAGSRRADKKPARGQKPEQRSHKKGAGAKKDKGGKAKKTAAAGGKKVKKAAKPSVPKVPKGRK
inactive: [1] -0.175 | crizotinib 0.091 | [2] -0.524 | [3] 0.432 | duvelisib -0.143 | gandotinib 0.13 | tozasertib 0.029 | [4] 0.021 | doramapimod 0.188 | ispinesib -0.016 | bafetinib 0.248 | [5] 0.048 | nilotinib 0.035 | [6] 0.079 | dasatinib 0.043 | [7] 0.039 | [8] -0.189 | [9] -0.113 | tipifarnib 0.126 | mubritinib -0.138

HK2 (UniProt P52789)
UniProt P52789, sequence (P52789 whole entry, looked up): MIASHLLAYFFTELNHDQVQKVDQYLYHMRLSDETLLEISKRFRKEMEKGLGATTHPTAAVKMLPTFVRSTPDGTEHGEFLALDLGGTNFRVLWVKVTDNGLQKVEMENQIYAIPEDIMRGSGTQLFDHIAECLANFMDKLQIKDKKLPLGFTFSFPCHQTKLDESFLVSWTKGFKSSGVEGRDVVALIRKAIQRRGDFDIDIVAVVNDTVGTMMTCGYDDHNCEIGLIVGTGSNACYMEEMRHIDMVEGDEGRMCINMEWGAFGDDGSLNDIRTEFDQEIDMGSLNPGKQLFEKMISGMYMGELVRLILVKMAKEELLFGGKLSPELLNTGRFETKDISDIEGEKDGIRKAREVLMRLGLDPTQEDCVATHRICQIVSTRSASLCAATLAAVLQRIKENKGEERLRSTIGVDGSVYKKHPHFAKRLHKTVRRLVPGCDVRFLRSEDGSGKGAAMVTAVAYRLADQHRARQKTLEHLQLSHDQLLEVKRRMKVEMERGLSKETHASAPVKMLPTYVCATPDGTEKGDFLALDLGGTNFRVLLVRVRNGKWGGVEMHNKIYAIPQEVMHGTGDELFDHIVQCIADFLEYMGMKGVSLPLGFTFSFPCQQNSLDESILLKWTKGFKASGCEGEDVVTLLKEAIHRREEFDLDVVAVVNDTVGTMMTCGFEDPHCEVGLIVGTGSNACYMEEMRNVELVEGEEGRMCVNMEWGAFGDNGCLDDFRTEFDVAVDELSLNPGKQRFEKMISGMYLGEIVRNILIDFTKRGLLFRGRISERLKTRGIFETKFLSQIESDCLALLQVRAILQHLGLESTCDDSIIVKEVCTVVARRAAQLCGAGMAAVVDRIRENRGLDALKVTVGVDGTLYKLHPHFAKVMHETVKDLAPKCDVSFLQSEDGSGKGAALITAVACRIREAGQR
active: gandotinib -0.297 | nilotinib -0.967
inactive: [1] -0.156 | crizotinib 0.082 | [2] 0.03 | [3] -0.014 | duvelisib 0.014 | tozasertib -0.028 | [4] 0.013 | doramapimod -0.026 | ispinesib 0.161 | bafetinib -0.215 | [5] 0.029 | [6] -0.194 | dasatinib -0.106 | [7] -0.03 | [8] 0.022 | [9] 0.01 | tipifarnib -0.01 | mubritinib 0.046

Reference: the supplement of paper PMC10849652
